Most compounds without a hit are left out; they make up all but 3.5% or so of the library.
TEAD-YAP block – TEAD-YAP interaction inhibition; 640,000 tested, 1.4% active; HEK-TIYL cells, TEAD-Gal4/YAP UAS-luciferase luminescence; inhibition, % at 9.12 µM; in the data active means inhibition above about 32%;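 further: 0% = median of test compound wells and 100% = reference inhibitor wells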
FBW7 activator – human FBW7 E3 ligase activation, primary screen | Q969H0 | AlphaScreen FBW7–phospho-cyclin E peptide binding, activator screen | normalized activity (activation), % at 26.1 µM | AID 1259310 | 650,000 tested, 0.13% active; in the data active means normalized activity above about 1.9%;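 further: purified mutant Fbw7 with reduced substrate affinity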
GPR151 activ – activators of human GPR151 | Q8TDV0 | PathHunter beta-arrestin GPR151 cells, luminescence | activation, % at 11.2 µM | 650,000 tested, 1% active; in the data active means activation above about 4.9%;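 further: 0% = median of compound wells and 100% = cells with positive control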
Target sequence (Q8TDV0 whole entry, looked up): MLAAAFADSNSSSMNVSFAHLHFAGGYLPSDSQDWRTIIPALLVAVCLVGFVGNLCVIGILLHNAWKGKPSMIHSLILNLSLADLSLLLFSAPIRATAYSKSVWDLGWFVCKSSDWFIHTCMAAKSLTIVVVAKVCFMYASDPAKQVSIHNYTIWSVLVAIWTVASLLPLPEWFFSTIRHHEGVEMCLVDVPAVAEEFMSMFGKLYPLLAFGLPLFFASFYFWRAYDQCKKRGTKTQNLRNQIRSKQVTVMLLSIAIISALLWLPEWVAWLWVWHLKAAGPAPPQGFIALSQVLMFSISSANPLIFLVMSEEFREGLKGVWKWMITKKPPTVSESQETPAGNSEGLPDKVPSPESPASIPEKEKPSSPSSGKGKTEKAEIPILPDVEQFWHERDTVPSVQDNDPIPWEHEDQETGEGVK
MITF primary – human MITF inhibition, primary screen; O75030; AlphaScreen MITF homodimerization, bead proximity signal; inhibition, % at 2.6 µM; 650,000 tested, 0.91% active; AID 1259374; in the data active means inhibition above about 50%;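 further: 0% = vehicle wells with protein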
Numbers without * were called inactive; . = not tested or not shown.

SMILES	TEAD-YAP block	FBW7 activator	GPR151 activ	MITF primary
CC1CCN(C(=O)N2c3ccccc3Sc3ccccc32)CC1	-4	0	1	12
c1ccc(-c2ccc(-c3nc4ccccc4s3)cc2)cc1	92*	0	0	-11
CN1CCN(C(=O)c2ccc(-c3nc(C(=O)Nc4ccc(Oc5ccccc5)cc4)cs3)cc2)CC1	44*	1	3	14
COc1ccc(-c2nc3ccccc3o2)cc1N	19	0	-6	0
CC(=O)OC[C@H]1O[C@H](C#Cc2ccc(C(C)(C)C)cc2)C=C[C@@H]1OC(C)=O	.	0	0	-2
NC(CCCc1ccccc1)c1ccc2c(c1)OCCO2 (stereo not given)	55*	1	1	22
CN(C)CCn1c2ccccc2c2cnc(N)c(C#N)c21	93*	0	2	3
Cn1cc(-c2ccc3cnc(Nc4ccc(-n5cnc(N6CCOCC6)n5)cc4)cc3c2)cn1	83*	0	1	0
COc1ccc2oc(=O)c(-c3csc(Nc4ccccc4OC)n3)cc2c1	48*	0	1	-5
O=C(COc1ccc(Br)cc1Cl)N1CCCCC1	-18	0	2	6
CC(C)N1CCC(N2CCN(Cc3cnn(-c4ccccc4F)c3)CC2CCO)CC1 (stereo not given)	-2	0	1	14
CCOC(=O)/C(C#N)=C(\N)C(F)(F)F	-8	0	-1	4
CCN(CC)c1ccc2cc(I)c(=O)oc2c1	-28	2.9*	0	-10
COC(=O)Nc1nc2ccc(C(=O)c3ccccc3)cc2[nH]1	33*	1	3	-5
COc1cc(C(=O)c2cc(Br)ccc2N)cc(OC)c1OC	51*	0	0	13
CCN(CC)S(=O)(=O)c1ccc(Cl)c(C(=O)Oc2cccc(NC(=O)c3ccccc3Cl)c2)c1	12	0	-1	-4
O=C(COc1ccc2oc3c(c2c1)CCCC3)Nc1ccccc1Cl	5	0	1	-9
O=C(CNS(=O)(=O)c1ccc(Cl)cc1)N/N=C/c1ccc(Cl)cc1	11	0	-1	3
CC(C)NC(=O)CN(c1ccc(Br)cc1)S(C)(=O)=O	16	1.9*	-1	3
O=C(/C=C\Nc1cccc(F)c1)c1ccc2c(c1)OCO2	55*	0	-4	0
COc1ccc(CNc2nc3nc(C)c(C)c(=O)n3[nH]2)cc1OC	-2	0	2	-3
Cc1cccc(NC(=O)c2cc3c(ccc4ccccc43)o2)c1C	-10	0	-1	19
Cn1c(SCc2ccccc2)nnc1C(O)c1ccccc1 (stereo not given)	6	0	-2	-9
C=CS(=O)(=O)c1ccc(C(C)(C)C)cc1	68*	0	3	19
CC1=C(C(=O)OCc2ccccc2)C(c2ccc([N+](=O)[O-])cc2)n2nnnc2N1 (stereo not given)	6	0	-1	9
SMILES	TEAD-YAP block	FBW7 activator	GPR151 activ	MITF primary
O=C(c1ccc2c(=O)n(CCc3ccccc3)c(SCc3cccc([N+](=O)[O-])c3)nc2c1)N1CCCC1	10	0	2	18
O=C(c1ccc([N+](=O)[O-])cc1)n1nc(-c2cccnc2)nc1NCc1ccc(F)cc1	-6	0	1	-15
CC(C)Sc1nc(-c2ccco2)nc2c1c(=O)n(C)c(=O)n2C	-6	0	2	-7
O=C(Nc1ccc(F)cc1)c1ccc(F)c([N+](=O)[O-])c1	59*	0	-2	4
Cc1cc(OCC(=O)Nc2ccc3oc(-c4ccccc4Br)nc3c2)cc(C)c1Cl	3	2.0*	3	25
CC(C)NC(=O)c1cc(-c2ccc(O)cc2)on1	43*	1	-2	2
FC(F)(F)c1cccc(CNc2nc(Oc3ccccc3)nc3c2ncn3-c2ccsc2)c1	74*	0	1	-6
CC(=O)Oc1ccccc1C(=O)N1CCc2nc3ncccc3cc2C1	5	0	-1	10
COc1ccc(-n2c(C)c(C(C)=O)c3cc(OC(=O)c4ccc(C)cc4)ccc32)cc1	48*	1	0	-5
Oc1cccc(Nc2nc(-c3cccnc3)cs2)c1	45*	0	-2	9
COc1ccccc1CNC(=O)CN1Cc2ccccc2C1=O	-10	0	0	-6
CC(C)C(NC(=O)C1CCOC1)c1nnc2n1CCN(C(=O)CC1CCCC1)CC2 (stereo not given)	-4	0	0	-8
CC(C)[C@@H]1NC(=O)[C@H]2CN(S(=O)(=O)c3ccc(Cl)cc3)CCN2C1=O	-11	0	0	-14
Cc1ccc(C(=O)Nc2ccc(S(=O)(=O)N3CCCCC3c3cccnc3)cc2)cc1 (stereo not given)	12	0	-1	-17
